This note sets out measurements from PubChem BioAssay (Tox21).

Values without a mark were called inactive. Inconclusive results are not listed. Activity calls are given as the source filed them. Unless noted, the call rests on the fitted dose curve.

A short description of assay [1]: Nuclear factor erythroid 2-related factor 2/antioxidant responsive element (Nrf2/ARE) small molecule agonists: qHTS cell viability counter screen in human keratinocytes (AID 1919968; active means well fitted curve in the direction sought with a large enough effect in the repeat runs; an effect the other way counts as inactive or inconclusive; further: nearly all actives have a fitted effect of over 55% in size). The method in brief:
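Seed 1,500 KeratinoSens cells per well, then incubate 5 h at 37 C/5% CO2. Add compounds in DMSO and incubate 23 h. Add CellTiter-Fluor, wait 1 h and read fluorescence.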

Assay [2] can be described thus: Nuclear factor erythroid 2-related factor 2/antioxidant responsive element (Nrf2/ARE) small molecule agonists: luciferase reporter gene qHTS assay in human keratinocytes (AID 1919969). Further: nearly all actives have a fitted effect of over 35% in size.
Assay [3] deals with Gonadotropin-releasing hormone receptor (Homo sapiens) (UniProt P30968). Kind of assay: Human gonadotropin-releasing hormone receptor (GnRHR) small molecule agonists, calcium flux assay in GnRHR-HEK293 cells (AID 1920063). Further: nearly all actives have a fitted effect of over 35% in size. The method in brief: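 Cells: HEK293 stably expressing human GnRHR. Steps: overnight (18 h) culture, 1 h calcium dye loading at 37 C, compound addition, kinetic fluorescence read at 480/540 nm. Each compound tested at 15 concentrations in triplicate.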
Chain of Gonadotropin-releasing hormone receptor (Homo sapiens) (P30968 whole entry, looked up): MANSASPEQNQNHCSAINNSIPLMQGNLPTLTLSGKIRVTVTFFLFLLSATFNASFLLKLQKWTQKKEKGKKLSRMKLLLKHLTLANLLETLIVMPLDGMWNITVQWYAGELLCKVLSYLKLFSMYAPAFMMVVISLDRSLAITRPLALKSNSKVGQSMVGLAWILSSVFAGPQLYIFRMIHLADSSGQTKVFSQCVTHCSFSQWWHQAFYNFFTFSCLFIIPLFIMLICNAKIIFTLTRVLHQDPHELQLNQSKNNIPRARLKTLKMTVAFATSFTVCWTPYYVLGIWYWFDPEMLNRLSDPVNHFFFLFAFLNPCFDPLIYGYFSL

In assay [4] the target is KiSS-1 receptor (Homo sapiens) (UniProt Q969F8). The assay can be described thus: Human kisspeptin (KISS1R) small molecule agonists, calcium flux assay in KISS1R-HEK293 cells (AID 1920064; active means well fitted curve in the direction sought with a large enough effect in the repeat runs; an effect the other way counts as inactive or inconclusive). Put shortly:
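Cells plated and incubated 18 h; dye added, 1 h at 37 C; compounds in DMSO pinned in; signal read at 480/540 nm every second for 3 min. Each compound tested at 15 concentrations in triplicate.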

Assay [5] in a line: G protein-coupled receptor (GPCR) small molecule agonists, calcium flux assay: HEK293 wild type cell line counter screen (AID 1920065). Put shortly: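 Counter-screen of the Tox21 10K library for non-specific calcium release: dye-loaded cells received compounds in DMSO and were monitored by kinetic fluorescence (480/540 nm, 3 min). Fifteen concentrations, run in triplicate.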

Assay [6] in a line: p53 small molecule agonists, cell-based qHTS assay with human liver microsomes (AID 1963577). The method in brief: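 In this qHTS, p53 response-element beta-lactamase cells receive test compound together with a microsome/NADPH activating system (0.5 mg/mL final each) and are incubated 16 h at 37 C before LiveBLAzer fluorescence detection.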
Assay [7] can be described thus: p53 small molecule agonists, cell-based qHTS assay with rat liver microsomes (AID 1963578). The method in brief:
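Agonist mode in p53RE-bla reporter cells, with compounds co-incubated 16 h at 37 C alongside 0.5 mg/mL rat liver microsomes and 0.5 mg/mL NADPH (final), followed by a 2 h LiveBLAzer detection step.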

Assay [8] can be described thus: p53 small molecule agonists, cell-based qHTS assay with human liver microsomes: qHTS cell viability counter screen (AID 1963579). Further: nearly all actives have a fitted effect of over 45% in size. The method in brief:
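Metabolically activated exposure: compounds, human liver microsomes and NADPH (0.5 mg/mL final apiece) were added to p53RE-bla cells seeded 5 h earlier, left 16 h at 37 C, and then assessed for viability by CellTiter-Glo luminescence.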

The nature of assay [9]: p53 small molecule agonists, cell-based qHTS assay with rat liver microsomes: qHTS cell viability counter screen (AID 1963580). Further: nearly all actives have a fitted effect of over 45% in size. Put shortly: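 In HCT-116 cells carrying a p53 response element-bla reporter, compounds were metabolically activated in situ by rat liver microsomes with NADPH over 16 h. Cell ATP content then served as the cytotoxicity measure.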
Assay [10] in a line: p53 small molecule agonists, cell-based qHTS assay (AID 1963582; active means well fitted activation curve with a large enough effect in the signal ratio in the repeat runs, not every such curve was filed as active; the % refers to the signal ratio). The method in brief:
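Quantitative HTS in p53RE-bla cells: after a 5 h settling period, compounds delivered in DMSO were left on cells for 16 h at 37 C, and reporter induction was measured as fluorescence following 2 h substrate loading.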

The target of assay [11] is 5-hydroxytryptamine receptor 2A (Homo sapiens) (UniProt P28223). The assay can be described thus: 5-hydroxytryptamine receptor 2A (HTR2A) small molecule agonists, cell-based qHTS assay (AID 1963587). Further: nearly all actives have a fitted effect of over 30% in size. Put shortly:
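HTR2A-CHO cells, plated 18 h at 37 C/5% CO2, dye-loaded 1 h at 37 C; compounds in DMSO added by pin tool (agonist mode). Intracellular calcium flux read as kinetic fluorescence on FDSS over 2 min at 1 s intervals.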

Assay [12] deals with Muscarinic acetylcholine receptor M1 (Homo sapiens) (UniProt P11229). The assay can be described thus: Cholinergic receptor muscarinic 1 (CHRM1) small molecule antagonists, cell-based qHTS assay (AID 1963588). Further: nearly all actives have a fitted effect of over 40% in size. Further: potency means the concentration at half of the fitted maximal effect. The method in brief: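 CHRM1-CHO calcium-flux assay, antagonist mode. Cells were seeded 18 h, dye-loaded 1 h at 37 C and given compound for 5 min at RT, then acetylcholine was added at 50nM. FDSS fluorescence was read 3 min; 15 concentrations, three runs.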
Chain of Muscarinic acetylcholine receptor M1 (Homo sapiens) (P11229 whole entry, looked up): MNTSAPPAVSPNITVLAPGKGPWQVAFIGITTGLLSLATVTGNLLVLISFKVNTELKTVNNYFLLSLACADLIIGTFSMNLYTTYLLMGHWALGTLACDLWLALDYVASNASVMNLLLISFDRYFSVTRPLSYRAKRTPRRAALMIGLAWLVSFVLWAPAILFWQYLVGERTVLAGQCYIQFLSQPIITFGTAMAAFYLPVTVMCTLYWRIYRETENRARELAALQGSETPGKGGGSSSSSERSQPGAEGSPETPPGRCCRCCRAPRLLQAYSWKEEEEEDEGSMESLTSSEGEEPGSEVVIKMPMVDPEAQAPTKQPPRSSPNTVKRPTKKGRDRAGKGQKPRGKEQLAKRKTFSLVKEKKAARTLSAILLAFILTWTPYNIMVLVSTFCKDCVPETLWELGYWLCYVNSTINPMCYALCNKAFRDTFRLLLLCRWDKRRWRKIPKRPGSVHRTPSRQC

For assay [13] the target is unchanged. Kind of assay: Cholinergic receptor muscarinic 1 (CHRM1) small molecule agonists, cell-based qHTS assay (AID 1963589). Further: nearly all actives have a fitted effect of over 35% in size. The method in brief: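 Agonist-mode qHTS in CHO cells stably carrying human muscarinic M1. Intracellular calcium is tracked by fluorescence every second after compound transfer; each compound runs at 15 concentrations in three independent runs.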

Assay [14] can be described thus: cAMP Responsive Elements (CRE) small molecule agonists, cell-based qHTS assay (AID 1963590). Put shortly: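 Agonist mode qHTS in CRE-bla HEK 293T cells: compounds dosed from DMSO for 3 h at 37 C/5% CO2, followed by LiveBLAzer B/G FRET substrate for 2 h at room temperature.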
In assay [15] the target is Beta-2 adrenergic receptor (Homo sapiens) (UniProt P07550). Kind of assay: Adrenergic beta2 receptor (ADRB2) small molecule antagonists, cell-based qHTS assay (AID 1963592). Further: series mostly up to about 92 µM; nearly all actives have a fitted effect of over 50% in size. The method in brief:
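Cells (CHO, stable ADRB2 overexpression) incubated 18-20hr at 37C; compounds added from DMSO; agonist mix (1nM isoproterenol, 100uM IBMX, 25uM Ro-20-1724) added; 0.5hr RT; d2-cAMP and anti-cAMP-cryptate added; 1hr RT; 665/615 nm read.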

Assay [16] has as its target D(2) dopamine receptor (Homo sapiens) (UniProt P14416). Kind of assay: Dopamine D2 receptor (DRD2) small molecule agonists, cell-based qHTS assay (AID 1963594). Further: nearly all actives have a fitted effect of over 35% in size. The method in brief:
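HEK293 cells stably expressing DRD2 were cultured 24 h at 37 C, then given Ro20-1724 (0.1 mM final) and compounds for 10 min at room temperature. NKH477 (200nM) was then added for 30 min. cAMP was read by HTRF.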

The target is the same in assay [17]. Kind of assay: Dopamine D2 receptor (DRD2) small molecule antagonists, cell-based qHTS assay (AID 1963595; active means well fitted inhibition curve with a large enough effect in the signal ratio in the repeat runs, with a control signal flat; the % refers to the signal ratio). The method in brief: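 In this cell-based antagonist screen, compounds act for 10 min at room temperature before a 30 min challenge with 12 nM quinpirole and 200 nM NKH477. cAMP is quantified by HTRF competition in DRD2-HEK293 cells containing 0.1 mM Ro20-1724.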

Assay [18] addresses 5-hydroxytryptamine receptor 2A (Homo sapiens) (UniProt P28223). The assay can be described thus: 5-hydroxytryptamine receptor 2A (HTR2A) small molecule antagonists, cell-based qHTS assay (AID 1963586). Further: nearly all actives have a fitted effect of over 45% in size. Put shortly:
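Antagonist-mode intracellular calcium assay: DOI (4 nM) added after 5 min compound pre-incubation at room temperature to dye-loaded HTR2A-CHO cells. Fluorescence followed for 3 min, sampled every second.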

The nature of assay [19]: cAMP Responsive Elements (CRE) small molecule antagonists, cell-based qHTS assay (AID 1963591; active means well fitted inhibition curve with a large enough effect in the signal ratio in the repeat runs, not every such curve was filed as active; the % refers to the signal ratio). Put shortly:
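Antagonist mode: test compounds are co-incubated with the adenylyl cyclase activator NKH477 (0.25 uM final) on CRE-bla HEK293T cells for 3 h at 37 °C, followed by LiveBLAzer substrate loading.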
On the % scale 0 is the no-effect control and ±100 the full control effect.

Chain of Beta-2 adrenergic receptor (Homo sapiens) (P07550 whole entry, looked up): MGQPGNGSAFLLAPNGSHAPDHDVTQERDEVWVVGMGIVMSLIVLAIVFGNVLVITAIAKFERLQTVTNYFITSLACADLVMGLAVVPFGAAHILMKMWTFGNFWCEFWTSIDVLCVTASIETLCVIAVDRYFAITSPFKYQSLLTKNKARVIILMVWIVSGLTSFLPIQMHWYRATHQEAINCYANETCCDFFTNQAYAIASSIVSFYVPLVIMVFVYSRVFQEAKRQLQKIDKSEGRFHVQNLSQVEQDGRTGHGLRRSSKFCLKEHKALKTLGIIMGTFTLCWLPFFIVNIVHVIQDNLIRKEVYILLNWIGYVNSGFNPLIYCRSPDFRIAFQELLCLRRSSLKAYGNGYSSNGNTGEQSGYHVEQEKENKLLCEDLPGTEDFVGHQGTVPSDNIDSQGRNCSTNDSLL
Chain of D(2) dopamine receptor (Homo sapiens) (P14416 whole entry, looked up): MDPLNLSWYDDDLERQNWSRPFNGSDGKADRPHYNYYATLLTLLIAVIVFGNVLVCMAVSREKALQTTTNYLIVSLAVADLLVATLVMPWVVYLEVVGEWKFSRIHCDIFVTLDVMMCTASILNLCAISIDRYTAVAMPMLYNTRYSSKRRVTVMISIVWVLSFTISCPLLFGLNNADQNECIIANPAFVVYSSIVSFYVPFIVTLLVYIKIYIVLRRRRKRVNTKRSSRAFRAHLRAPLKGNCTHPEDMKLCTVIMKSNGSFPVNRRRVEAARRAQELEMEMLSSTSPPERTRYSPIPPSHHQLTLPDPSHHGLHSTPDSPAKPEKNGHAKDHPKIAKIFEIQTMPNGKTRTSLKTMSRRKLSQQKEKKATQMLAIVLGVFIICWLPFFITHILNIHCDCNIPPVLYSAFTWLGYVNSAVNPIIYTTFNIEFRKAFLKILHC
Chain of KiSS-1 receptor (Homo sapiens) (Q969F8 whole entry, looked up): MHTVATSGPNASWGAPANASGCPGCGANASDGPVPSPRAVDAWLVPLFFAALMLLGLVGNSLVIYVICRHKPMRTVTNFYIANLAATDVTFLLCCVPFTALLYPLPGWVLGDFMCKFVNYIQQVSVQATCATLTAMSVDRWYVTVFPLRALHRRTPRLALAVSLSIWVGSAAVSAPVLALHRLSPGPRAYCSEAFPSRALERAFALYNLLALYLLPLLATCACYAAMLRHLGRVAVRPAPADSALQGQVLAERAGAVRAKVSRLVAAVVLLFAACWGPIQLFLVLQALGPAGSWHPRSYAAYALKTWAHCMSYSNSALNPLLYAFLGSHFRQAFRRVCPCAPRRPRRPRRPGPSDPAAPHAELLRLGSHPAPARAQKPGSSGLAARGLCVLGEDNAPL
Chain of 5-hydroxytryptamine receptor 2A (Homo sapiens) (P28223 whole entry, looked up): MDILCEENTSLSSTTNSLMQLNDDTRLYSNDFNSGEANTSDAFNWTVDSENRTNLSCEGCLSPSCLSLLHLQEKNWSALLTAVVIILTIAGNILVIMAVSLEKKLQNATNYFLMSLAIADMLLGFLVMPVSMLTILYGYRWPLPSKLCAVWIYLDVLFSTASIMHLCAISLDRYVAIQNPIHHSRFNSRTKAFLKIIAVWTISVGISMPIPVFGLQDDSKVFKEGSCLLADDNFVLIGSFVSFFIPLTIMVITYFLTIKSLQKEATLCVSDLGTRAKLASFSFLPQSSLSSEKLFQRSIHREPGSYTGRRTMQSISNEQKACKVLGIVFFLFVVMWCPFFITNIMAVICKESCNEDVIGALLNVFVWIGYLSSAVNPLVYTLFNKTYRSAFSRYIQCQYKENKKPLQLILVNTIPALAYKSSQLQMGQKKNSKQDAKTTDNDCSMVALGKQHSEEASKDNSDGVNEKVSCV

For the compound `C/C=C(\C)C(=O)OCCC(C)CCC=C(C)C` (stereo not drawn), the Potency entry in assay [1], in [2], in assay [3], in assay [6], in assay [7] and in assay [8] was “inactive” in each case. For the same compound, the Potency result in assay [9], in assay [10], in [11], in assay [12], in [13] and in assay [14] was “inactive” throughout. Moreover, the Potency result in assay [15], in assay [16] and in [17] was “inactive” throughout. Besides, the result in [4] and in assay [5] was inactive.

For the compound `CC(C)(C)NCC(O)COc1cccc2c1CCC(=O)N2` (stereo not drawn), the Potency entry in assay [1], in [2], in assay [3], in [6], in assay [7] and in assay [8] was “inactive” throughout. In addition, the Potency entry in assay [9], in assay [10], in assay [11], in [12], in [13] and in assay [14] was “inactive” in each case. Further, the Potency result in [17] was “inactive”. Also, the result in [4] and in assay [5] was inactive.

In the case of `Oc1cn2c(n1)Nc1ccc(Cl)c(Cl)c1C2`, the activity change, negative = cytotoxicity in assay [1] is -5.95% [at 19 µM]; in assay [8], -1.56% [at 13.5 µM]; in assay [9], -5.66% [at 13.5 µM]. Further, in assay [2], the activity, positive = activation is -4.99% [at 19 µM]. Also, the activity change in assay [3] was -1.21% [at 11.8 µM, hits give high values]. Also, the activation in [4] was 1.57% [at 15.8 µM]; in [5], 0.199% [at 11.8 µM]; in assay [6], -4.43% [at 13.5 µM]; in assay [7], -0.253% [at 13.6 µM]; in assay [10] it was 2.32% [at 13.5 µM]; in assay [13], -0.629% [at 15.8 µM]. Moreover, in assay [16], the activation was 1.31% [at 19 µM]. Also, the activity, negative = inhibition in [18] is 4.4% [at 12.7 µM]. The activity change, negative = inhibition in assay [15] is 8.99% [at 19 µM]; in [17] it was -3.31% [at 18.9 µM].

In the case of `CCOC(=O)CC1(C)OCC(C)O1` (stereo not drawn), the Potency entry in assay [1], in assay [2], in [3], in assay [6], in [7] and in assay [8] was “inactive” each time. For the same compound, the Potency result in assay [9], in [10], in [18], in assay [11], in [14] and in assay [19] was “inactive” throughout. Also, the Potency entry in [15], in assay [16] and in [17] was “inactive” in each case. Also, the outcome in [4] and in assay [5] was inactive.

For `NC(=O)CC[C@@H]1NC(=O)[C@H](Cc2ccccc2)NC(=O)[C@H](Cc2ccc(O)cc2)NC(=O)CCSSC[C@@H](C(=O)N2CCC[C@H]2C(=O)N[C@@H](CCCN=C(N)N)C(=O)NCC(N)=O)NC(=O)[C@H](CC(N)=O)NC1=O`, the Potency result in assay [1], in [2], in assay [3], in [6], in assay [7] and in assay [8] was “inactive” each time. Besides, the Potency result in [9], in assay [10], in assay [14], in assay [15], in assay [16] and in [17] was “inactive” in each case. Further, the result in assay [4] and in [5] was inactive.

For the compound `C[N+]1(C)CCC(=C(c2ccccc2)c2ccccc2)CC1`, the Potency result in [1], in assay [2], in assay [3], in assay [6], in assay [7] and in assay [8] was “inactive” each time. Further, the Potency result in assay [9], in [10], in [13], in assay [14], in assay [19] and in [15] was “inactive” throughout. Further, the Potency entry in [16] and in [17] was “inactive” each time. The outcome in [4] and in assay [5] was inactive. Further, the Potency in assay [12] was 13 nM (active).

In the case of `C=C(C)C(=O)OC1CC(C)CC(C)(C)C1` (stereo not drawn), the Potency entry in assay [1], in assay [2], in assay [3], in assay [6], in assay [7] and in assay [8] was “inactive” throughout. The Potency entry in assay [9], in assay [10], in assay [18], in assay [12], in assay [13] and in assay [14] was “inactive” each time. Besides, the Potency result in [19], in [15], in assay [16] and in [17] was “inactive” each time. The result in [4] and in assay [5] was inactive.
